The results in this text go back to PubChem BioAssay (EPA / NIEHS).

The source made the active and inactive calls. How the source made its calls: active means hit-call score of the fitted dose curve at least 0.9, where 1 is the maximum; inactive means score below 0.9.

Read-out in this test: Bcl-2 (BAD) gene, BAD (gene 572)
Description: LTEA_HepaRG_BAD: Life Technologies and Expression Analysis (LTEA) Assay for Bcl-2 (BAD) gene using HepaRG (AID 2283469). Conditions: mRNA level, 48 h; actives raise or lower the signal. The procedure:
LTEA_HepaRG is a cell based, multiplexed-readout assay that uses HepaRG, a human liver cell line, with measurements taken at 48 hours after chemical dosing on a 96-well plate.LTEA_HepaRG_BAD is one of 102 assay component(s) measured in the LTEA HepaRG cell culture assay. It is a marker of Cell proliferation, survival, death.Data from the assay component LTEA_HepaRG_BAD was analyzed into 1 endpoint. This assay endpoint, LTEA_HepaRG_BAD, was analyzed with bidirectional fitting relative to DMSO as the negative control and baseline of activity. Using a type of inducible reporter, measures of mRNA induction for gain or loss-of-signal activity can be used to understand regulation of transcription factor activity. To generalize the intended target to other relatable targets, this assay endpoint is annotated to the cell cycle intended target family, where the subfamily is Cell proliferation, survival, death.
A total of 1060 chemcials from the ToxCast library were tested in eight-point concentration-response experiments. Cell culture and cytotoxicity assays were conducted at Thermo Fisher Scientific's Custom Services facility (Madison, WI). A single lot of human HepaRG cells (Thermo Fisher Scientific, Frederick, MD) was used for the cell culture experiments. 96-well format collagen type I coated plates of human HepaRG cells were prepared using established methods. Briefly, cryopreserved HepaRG cells were thawed, plated at a density of approximately 100,000 cells/well in HepaRG Thaw, Plate, and General Purpose media (HPRG770, Thermo Fisher Scientific), and incubated for 48 hours. 0.5% DMSO was selected as vehicle control to balance the requisite need of DMSO in HepaRG cultures to maintain differentiation (for example, baseline metabolism, proportions of hepatocytes vs. cholangiocytes), while enabling further hepatic receptor pathway activation (for example, PXR and CAR) in response to chemical exposure. 48 hours after plating, the culture medium was replaced with HepaRG Serum-Free Incudtion Media. Cells were exposed to each test chemical in duplicate and maintained in CO2 incubators for another 48 hours. Chemical plates were thawed to room temperature and 200x concentrations of treatment groups were prepared. 8-point conentration-reponse curves were made with the highest exposure at 100 uM, followed by half-log dilutions, all in 0.5% DMSO. Each test plate contained variouse controls, induction positive controls (1mM phenobarbital), cytotoxicity positive controls ([…] aflatoxin B1), vehicle controls (0.5% DMSO), and total lysis controls (0.5% DMSO). Cell morphology images were taken using an Essen IncuCyte FLR automated microscope, with six 96-well plates imaged in about 24 minutes. Images were captured and exported and JPEG files. Spent culture media was transfered to black-well plates for the LDH assay, and remaining media was sorted at -80 C for later use. Cells were treated with RLT buffer and frozen until shipped for gene expression analysis. Total RNA was isolated from the cell suspension in 75 uL of Buffer RLT (Qiagen, Germantown, MD 20874) by Quintiles/Expression Analysis (Durham, NC) using a custom isolation procedure. Total RNA from each plate well was transferred to a preamplification plate. Fluidigm's 96.96 Dynamic ArrayTM (Fluidigm, Amsterdam, the Netherlands) technology was used for gene expression analyses by quantitative reverse transcription polymerase chain reaction (qRT-PCR, performed by Quintiles/Expression Analysis, Durham, NC)89. Standard TaqManTM Assays (Applied Biosystems/ThermoFisher Scientific, Foster City, CA) were used to assess the expression of 93 genes selected based on their selectivity and sensitivity to important hepatic receptors known to be modulated by environmental chemicals; importance in human hepatocyte functionality; and hepatotoxicity. […]
For the compound `S=C1NCCN1`, the compound was classed as inactive. For `N#CSCSC#N`, the compound was classed as inactive. The result for `CC1(C(=O)Nc2ccc(O)c(Cl)c2Cl)CCCCC1` reads “inactive”; that for `C[N+]1(C)CCCCC1`, “inactive”. In the case of `COc1cc(OC)nc(Sc2cccc(Cl)c2C(=O)O)n1`, the call was inactive.

Regarding `CCc1cnc(C2=NC(C)(C(C)C)C(=O)N2)c(C(=O)O)c1` (stereo not given), the compound was called inactive.

Take `CCOP(=S)(OCC)Oc1ccc([N+](=O)[O-])cc1`: the compound was called inactive. The result for `O=[N+]([O-])c1cc(C(F)(F)F)c(Cl)c([N+](=O)[O-])c1Nc1ncc(C(F)(F)F)cc1Cl` reads “inactive”; that for `COP(=O)(OC)OC(Br)C(Cl)(Cl)Br` (stereo not given), “inactive”. Consider `CNC(=O)Oc1cccc2c1OC(C)(C)O2`, for which the result was inactive. With `CSC1=N[C@@](C)(c2ccccc2)C(=O)N1Nc1ccccc1`, the result was inactive. In the case of `CC(COc1ccc(Oc2ccccc2)cc1)Oc1ccccn1` (stereo not given), the compound was called inactive. As for `O=C(O)c1cc(Oc2ccc(C(F)(F)F)cc2Cl)ccc1[N+](=O)[O-]`, the outcome was inactive.

Take `CN(C)C(=O)Nc1cccc(C(F)(F)F)c1`: the outcome was inactive. Consider `Nc1nc(N)nc(NC2CC2)n1`, for which the call was inactive. The result for `CCCSP(=O)(OCC)SCCC` reads “inactive”; that for `CSc1nnc(C(C)(C)C)c(=O)n1N`, “inactive”; that for `CCCCSP(=O)(SCCCC)SCCCC`, “inactive”. Regarding `CCc1cccc(C)c1N(C(=O)CCl)C(C)COC` (stereo not given), the call was inactive. As to `CCCCOC(=O)[C@@H](C)Oc1ccc(Oc2ccc(C#N)cc2F)cc1`, the compound was classed as inactive. With `COP(=O)(OC)SCn1c(=O)oc2cc(Cl)cnc21`, the compound was classed as inactive. On to `CCC(=O)Nc1ccc(Cl)c(Cl)c1`, for which the outcome was inactive.

With `CSc1nc(NC(C)C)nc(NC(C)C)n1`, the compound was called inactive. The result for `CCNc1nc(Cl)nc(NC(C)(C)C#N)n1` reads “inactive”; that for `Cc1cc(C2CC2)nc(Nc2ccccc2)n1`, “inactive”; that for `CCCCOC(=O)c1ccccc1C(=O)O`, “inactive”. Turning to `CN(C)NC(=O)CCC(=O)O`, the outcome was inactive. In the case of `CCCCN(CC)c1c([N+](=O)[O-])cc(C(F)(F)F)cc1[N+](=O)[O-]`, the result was inactive. The result for `CNC(=O)ON=C(C)SC` reads “inactive”; that for `CON=C(C(=O)OC)c1ccccc1CON=C(C)c1cccc(C(F)(F)F)c1`, “inactive”. `CCOP(=O)(NC(C)C)Oc1ccc(SC)c(C)c1` (stereo not given): the compound was classed as inactive. `CNC(=O)ON=C(SC)C(=O)N(C)C`: the compound was called inactive.

In the case of `CNc1cnn(-c2cccc(C(F)(F)F)c2)c(=O)c1Cl`, the call was inactive. Regarding `CCOP(=S)(OCC)Oc1ccc2c(C)c(Cl)c(=O)oc2c1`, the compound was classed as inactive. In the case of `CCc1cccc(CC)c1N(COC)C(=O)CCl`, the outcome was inactive.

Consider `COP(=O)(OC)C(O)C(Cl)(Cl)Cl` (stereo not given), for which the compound was classed as inactive.

As for `C=C(C)[C@H]1Cc2c(ccc3c2O[C@@H]2COc4cc(OC)c(OC)cc4[C@@H]2C3=O)O1`, the result was inactive. Turning to `C#CCC1=C(C)C(OC(=O)C2C(C=C(C)C)C2(C)C)CC1=O` (stereo not given), the compound was called inactive. For `CCOP(=O)(OCC)Oc1cc(C)nc(C(C)C)n1`, the call was inactive. Regarding `C#CC(C)(C)NC(=O)c1cc(Cl)cc(Cl)c1`, the call was inactive.
